Our source for the Inhibition values is ChEMBL document CHEMBL4513149, “CO-ADD screening of MMV (CH) - MMV compounds” (2021).

One experiment concerns Klebsiella pneumoniae. As to conditions: Concentration 20 uM; ASSAY_TEST Inhibition of Bacterial Growth; detection method Absorption (OD600); MEDIA CAMHB; plate type 384well; NBS; CORNING #3640; time 18 hr.
A further experiment relates to Candida albicans. As to conditions: 20 µM.
In a further experiment the test system is Cryptococcus neoformans. Particulars: Concentration 20 uM; ASSAY_TEST Inhibition of Fungal Growth; detection method Resazurin; Absorption (OD600-OD570); plate type 384well; NBS; CORNING #3640. (In general: Resazurin is reduced to fluorescent resorufin, in cell work by metabolically active cells.)

SMILES strings stand for the structures. Results with a measured potency or affinity are listed apart.

As for `O=C(NCc1cc(Cl)cc(Cl)c1)c1c(C(F)(F)F)nc2ccccn12`, the values for the Inhibition with Klebsiella pneumoniae, with Candida albicans and in the experiment with Cryptococcus neoformans were 15.19%, 8.03% and -5.43%, respectively.

With `Cc1cc(Cl)ccc1NC(=O)CCc1ccc(S(=O)(=O)NCC(C)C)cc1`, the Inhibition – broadly, the drop in the measured response relative to a control, in per cent – in the experiment on Klebsiella pneumoniae was 8.81%; in the experiment on Candida albicans, 1.81%; in the experiment on Cryptococcus neoformans, -9.04%.

For `Clc1ccc(-n2cc(COc3ccnc4ccccc34)nn2)cc1`, the Inhibition in the experiment with Klebsiella pneumoniae was 12.62%; in the experiment with Candida albicans, 3.14%; in the experiment on Cryptococcus neoformans, -4.84%.

With `c1ccc(Oc2ccc(-c3cc(C4CCOCC4)[nH]n3)cc2)cc1`, the figures for the Inhibition with Klebsiella pneumoniae, in the experiment on Candida albicans and in the experiment with Cryptococcus neoformans were 16.38%, 7.75% and 0.97%, respectively.

Turning to `Nc1ncc(-c2cn[nH]c2)cc1-c1nc2cc(Cl)cnc2[nH]1`, the Inhibition in the experiment with Klebsiella pneumoniae was 5.89%; in the experiment with Candida albicans, 4.36%; in the experiment on Cryptococcus neoformans it was -3.87%.

`CS(=O)(=O)c1ccc(C(=O)N(CC2CCCO2)c2nc3ccccc3s2)cc1[N+](=O)[O-]` (stereo unspecified): the Inhibition is 7.4% in the experiment with Klebsiella pneumoniae, 3.23% in the experiment with Candida albicans and -10.33% with Cryptococcus neoformans.

Turning to `c1cc(C2=NCCN2)cc(-c2cc(-c3ccc(C4=NCCN4)cc3)no2)c1`, the Inhibition with Klebsiella pneumoniae is 11.59%; in the experiment on Candida albicans, 2.32%; in the experiment with Cryptococcus neoformans, -10.15%.

With `Cc1cc(OCC(=O)Nc2ccc(C(C)C)cc2)n(C)c(=O)c1C#N`, the Inhibition in the experiment on Klebsiella pneumoniae is -7.95%; in the experiment on Candida albicans, 4.91%; in the experiment on Cryptococcus neoformans it was 4.44%.

Take `Cc1nc(-c2ccccn2)nc(NCCc2ccc(S(C)(=O)=O)cc2)c1Cl`: the Inhibition in the experiment on Klebsiella pneumoniae stood at 10.15%; in the experiment on Candida albicans, 4.79%; in the experiment with Cryptococcus neoformans it was 2.36%.

Take `COc1ccccc1OCCCCn1c(C2CC2)nc2ccccc21`: the Inhibition is 10.24% with Klebsiella pneumoniae, 1.96% in the experiment with Candida albicans and -4.4% in the experiment with Cryptococcus neoformans.

As to `Nc1nccc2ccc(Oc3ccncc3)cc12`, the Inhibition in the experiment with Klebsiella pneumoniae is 18.43%; with Candida albicans it was 1.98%; with Cryptococcus neoformans, -6.05%.

For `CC(C)/N=c1\cc2n(-c3ccc(Cl)cc3)c3ccccc3nc-2cc1Nc1ccc(Cl)cc1` [CLOFAZIMINE], the Inhibition in the experiment on Klebsiella pneumoniae is 13.39%; in the experiment with Candida albicans, 5.63%; in the experiment with Cryptococcus neoformans, -11.17%.

In the case of `CCN(CC)CCCN1CCN(C(=O)c2cccc(-c3noc(C(F)(F)F)n3)c2)CC1`, the values for the Inhibition in the experiment on Klebsiella pneumoniae, in the experiment with Candida albicans and with Cryptococcus neoformans were 3.68%, 1.48% and -3.47%, respectively.

As for `Cc1ccc(NC(=O)CC2COc3ccccc3O2)cc1Cl` (stereo unspecified), the Inhibition with Klebsiella pneumoniae is 11.14%; in the experiment with Candida albicans, 2.65%; in the experiment on Cryptococcus neoformans, -13.17%.

With `CC(C)(C)CN1C(=O)C(c2ccccc2)(c2ccccc2)N=C1N`, the Inhibition in the experiment with Klebsiella pneumoniae was 14.16%; in the experiment on Candida albicans, 3.38%; in the experiment on Cryptococcus neoformans it was 1.98%.

On to `CCN(CC)C(=O)N1CCN(C)CC1` [DIETHYLCARBAMAZINE], for which the Inhibition was 16.19% in the experiment with Klebsiella pneumoniae, 2.79% in the experiment with Candida albicans and -5.92% in the experiment with Cryptococcus neoformans.

Consider `Cc1cc(Nc2ccncc2)n2nc(C)c(-c3ccccc3Cl)c2n1`, for which the results for the Inhibition in the experiment on Klebsiella pneumoniae, with Candida albicans and in the experiment on Cryptococcus neoformans were 15.32%, 1.91% and -9.03%, respectively.

On to `CN(C)CCNC(=O)N1CCCN(c2ncnc3cc(-c4ccccc4)sc23)CC1`, for which the Inhibition in the experiment on Klebsiella pneumoniae was 15.92%; in the experiment with Candida albicans, 2.85%; in the experiment with Cryptococcus neoformans it was -8.19%.

On to `CC1CC1C(=O)NC1CCN(CC2(c3ccccc3)CCCCC2)CC1` (stereo unspecified), for which the Inhibition in the experiment on Klebsiella pneumoniae is 16.4%; with Candida albicans, 3.19%; in the experiment on Cryptococcus neoformans, -6.72%.

Consider `CN1CCN(c2nccc3nc(-c4ccc(F)c(F)c4)[nH]c23)CC1`, for which the results for the Inhibition in the experiment with Klebsiella pneumoniae, in the experiment with Candida albicans and with Cryptococcus neoformans were 17.85%, 1.66% and -6.31%, respectively.

For the molecule `CCc1ccccc1-n1c(C)cn2c3c(=O)n(C(C(=O)OC)C(C)C)c(=O)n(C)c3nc12` (stereo unspecified), the values for the Inhibition in the experiment with Klebsiella pneumoniae, in the experiment with Candida albicans and in the experiment with Cryptococcus neoformans were 8.42%, 0.33% and -8.91%, respectively.

`Cc1ccc2cc(C3NC(=O)c4ccccc4N3)c(Cl)nc2c1` (stereo unspecified): the Inhibition was 19.35% in the experiment with Klebsiella pneumoniae, 3.16% in the experiment with Candida albicans and -7.26% in the experiment on Cryptococcus neoformans.

For `O=C(c1cc2ccccc2o1)N1CCN(Cc2ccc3c(c2)OCO3)CC1`, the values for the Inhibition in the experiment on Klebsiella pneumoniae, with Candida albicans and with Cryptococcus neoformans were 9.23%, -0.54% and -15.32%, respectively.

As to `Cc1c[nH]c(CCNC(=O)c2cc(-c3ccc(Cl)cc3)cs2)n1`, the values for the Inhibition with Klebsiella pneumoniae, in the experiment with Candida albicans and in the experiment with Cryptococcus neoformans were 19.09%, 2.87% and -12.96%, respectively.

For the molecule `CC1=NN(c2nc3ccccc3s2)C(=O)C1Cc1cccc2ccccc12` (stereo unspecified), the Inhibition was 10.99% in the experiment with Klebsiella pneumoniae, 19.6% in the experiment with Candida albicans and -5.86% with Cryptococcus neoformans.

Turning to `COc1cccn2c(C(=O)N3CCCCC3)c(C(F)(F)F)nc12`, the Inhibition in the experiment with Klebsiella pneumoniae is 7.08%; in the experiment on Candida albicans, 1.9%; in the experiment with Cryptococcus neoformans it was -6.15%.

Take `Cc1ccc(S(=O)(=O)n2cc(-c3ccnc(N)c3)c3cc(Br)cnc32)cc1`: the Inhibition in the experiment on Klebsiella pneumoniae is 7.11%; in the experiment on Candida albicans, 37.1%; in the experiment with Cryptococcus neoformans it was -2.21%.

Regarding `CS(=O)(=O)N1CCC(CCn2nc(Cc3cccc4ccccc34)c3c(N)ncnc32)CC1`, the Inhibition with Klebsiella pneumoniae is 2.11%; in the experiment with Candida albicans, 3.38%; in the experiment with Cryptococcus neoformans, -7.27%.

As for `c1coc(CNc2nc(N3CCCCC3)nc3ccccc23)c1`, the values for the Inhibition in the experiment with Klebsiella pneumoniae, with Candida albicans and with Cryptococcus neoformans were 7.9%, 4.06% and -16.26%, respectively.

Take `Cc1ccc(Oc2ccc(NC(=O)CNc3ccccc3N3CCCC3=O)cc2)cc1`: the Inhibition in the experiment on Klebsiella pneumoniae is 9.79%; in the experiment on Candida albicans, 2.74%; with Cryptococcus neoformans, -10.82%.

For the molecule `Cc1cc(C)c2cc(C(=O)NC3CCCCCCC3)[nH]c2c1`, the Inhibition in the experiment with Klebsiella pneumoniae was 18.42%; in the experiment with Candida albicans, 3.94%; in the experiment on Cryptococcus neoformans, -6.05%.

Take `CCOc1ccccc1NC(C)C(=O)Nc1cc(C(F)(F)F)ccc1N1CCOCC1` (stereo unspecified): the Inhibition in the experiment with Klebsiella pneumoniae is 14.66%; in the experiment with Candida albicans it was 4.33%; with Cryptococcus neoformans, -7.7%.
